Source: ChEMBL document CHEMBL1961873, “Compounds: GSK PKIS; Assays: Nanosyn kinase panel” (2012)

molecular target: Vascular endothelial growth factor receptor 3 (Homo sapiens) (UniProt P35916); details: at 0.1 µM
Sequence (P35916 whole entry): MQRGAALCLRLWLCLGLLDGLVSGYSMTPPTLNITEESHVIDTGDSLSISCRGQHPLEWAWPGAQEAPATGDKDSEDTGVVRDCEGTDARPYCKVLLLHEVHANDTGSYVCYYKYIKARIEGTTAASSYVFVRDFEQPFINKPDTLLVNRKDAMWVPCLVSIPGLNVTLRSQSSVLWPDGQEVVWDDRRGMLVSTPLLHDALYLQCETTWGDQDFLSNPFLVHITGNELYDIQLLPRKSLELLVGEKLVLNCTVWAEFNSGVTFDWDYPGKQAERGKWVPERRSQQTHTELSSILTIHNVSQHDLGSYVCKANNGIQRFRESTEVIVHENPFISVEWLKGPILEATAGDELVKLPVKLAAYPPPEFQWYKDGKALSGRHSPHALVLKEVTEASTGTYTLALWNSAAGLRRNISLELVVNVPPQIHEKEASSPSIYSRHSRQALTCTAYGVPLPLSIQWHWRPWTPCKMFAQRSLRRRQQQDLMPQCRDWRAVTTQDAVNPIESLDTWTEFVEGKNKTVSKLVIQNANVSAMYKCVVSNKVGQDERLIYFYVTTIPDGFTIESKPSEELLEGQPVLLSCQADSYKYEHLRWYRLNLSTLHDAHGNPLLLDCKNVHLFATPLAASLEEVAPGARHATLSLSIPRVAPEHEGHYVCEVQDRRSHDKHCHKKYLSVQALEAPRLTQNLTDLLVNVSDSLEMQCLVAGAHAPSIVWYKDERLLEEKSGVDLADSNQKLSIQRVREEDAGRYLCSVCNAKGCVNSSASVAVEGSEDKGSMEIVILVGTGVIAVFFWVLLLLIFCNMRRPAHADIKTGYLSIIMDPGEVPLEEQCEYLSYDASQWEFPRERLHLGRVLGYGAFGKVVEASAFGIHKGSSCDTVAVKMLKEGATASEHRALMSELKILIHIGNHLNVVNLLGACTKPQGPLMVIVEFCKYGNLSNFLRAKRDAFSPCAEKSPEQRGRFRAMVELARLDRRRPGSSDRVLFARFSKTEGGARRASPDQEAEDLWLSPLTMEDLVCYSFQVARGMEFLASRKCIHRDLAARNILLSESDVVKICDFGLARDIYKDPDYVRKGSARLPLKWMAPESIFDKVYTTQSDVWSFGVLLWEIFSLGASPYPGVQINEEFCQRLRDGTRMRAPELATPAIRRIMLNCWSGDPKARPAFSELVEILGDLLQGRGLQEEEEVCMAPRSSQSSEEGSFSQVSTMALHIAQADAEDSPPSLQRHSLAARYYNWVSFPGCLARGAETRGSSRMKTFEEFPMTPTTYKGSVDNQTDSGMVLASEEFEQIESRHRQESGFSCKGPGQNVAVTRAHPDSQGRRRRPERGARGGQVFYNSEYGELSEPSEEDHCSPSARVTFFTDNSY

**Q.** With `CCS(=O)(=O)c1ccc(OC)c(Nc2ncc(-c3cccc(OC)c3)o2)c1` as the molecule, how does the inhibition read?
**A.** 27.6%

**Q.** Which inhibition does the source give for `CCn1c(-c2nonc2N)nc2c(C#CC(C)(C)O)nc(OCCNC)cc21` here?
**A.** 1.76%

**Q.** With `CN1CCN(C(=O)c2ccc(NC(=O)Nc3ccc(N(C)c4ccnc(Nc5ccc(CS(C)(=O)=O)cc5)n4)cc3)cc2)CC1` as the molecule, how does the inhibition read?
**A.** 8.95%

**Q.** How did the inhibition turn out when `CC(C)c1ccc(Nc2nccc(-c3cnn4ncccc34)n2)cc1` was run?
**A.** 0.79%

**Q.** For `N#Cc1cccc(Nc2nccc(-c3cnn4ncccc34)n2)c1`, which inhibition is on record?
**A.** 5.06%

**Q.** How did the inhibition turn out when `c1ccc(Cc2nc3ccc(Nc4ncnc5ccccc45)cc3[nH]2)cc1` was run?
**A.** 0.79%

**Q.** Which inhibition does the source give for `Cc1ccc(C(=O)NC2CC2)cc1-c1ccc2[nH]ncc2c1` here?
**A.** -0.16%

**Q.** Which inhibition does the source give for `COC(=O)Nc1nc2cc(Oc3ccc(NC(=O)Nc4cccc(Br)c4)cc3)ccc2[nH]1` here?
**A.** 3.16%

**Q.** How did the inhibition turn out when `NC(=O)c1sc(-n2cnc3ccccc32)cc1OCc1ccccc1Br` was run?
**A.** 2.98%

**Q.** With `c1ccc(Nc2ncc(-c3ccccc3)o2)cc1` as the molecule, how does the inhibition read?
**A.** 3.79%

**Q.** How did the inhibition turn out when `CCCN1CCCC(c2ccc(Nc3nc(Nc4cc(F)ccc4C(N)=O)c4cc[nH]c4n3)c(OC)c2)C1` (stereo unspecified) was run?
**A.** -0.55%

**Q.** `Nc1ccc(C#Cc2cncnc2Nc2ccc(OCc3cccc(F)c3)c(Cl)c2)cc1` was tested. Which inhibition did it give?
**A.** 1.01%

**Q.** `CN(C)C(=O)O[C@H]1CN[C@H](C#Cc2cc3ncnc(Nc4ccc(OCc5cccc(F)c5)c(Cl)c4)c3s2)C1` was tested. Which inhibition did it give?
**A.** 2.38%

**Q.** How did the inhibition turn out when `O=C1Nc2ccc(-c3cccnc3)cc2C1=Cc1cc(Br)c(O)c(Br)c1` was run?
**A.** 2.46%

**Q.** How did the inhibition turn out when `CS(=O)(=O)Nc1cccc(-c2ccc3c(NC(=O)C4CC4)n[nH]c3c2)c1` was run?
**A.** 3.41%

**Q.** `CCS(=O)(=O)c1ccc(OC)c(Nc2nccc(N(C)c3ccc4c(C)n[nH]c4c3)n2)c1` was tested. Which inhibition did it give?
**A.** 94.8%

**Q.** Which inhibition does the source give for `COc1cccc(-n2ncc3c(N/N=C/c4ccc(S(C)(=O)=O)cc4)ncnc32)c1` here?
**A.** -2.95%

**Q.** For `Cc1ccc2c(-c3ccnc(Nc4cccc(C(F)(F)F)c4)n3)c(-c3ccccc3)nn2n1`, which inhibition is on record?
**A.** 4.59%

**Q.** With `Cc1ccc2c(-c3ccnc(Nc4ccc5c(c4)OCCO5)n3)c(-c3ccc(C(F)(F)F)cc3)nn2n1` as the molecule, how does the inhibition read?
**A.** -1.78%

**Q.** Which inhibition does the source give for `NS(=O)(=O)c1ccc(-c2cc3ccncc3cc2OCc2ccccc2)cc1` here?
**A.** -1.68%

**Q.** With `COc1ccc2ncnc(Nc3ccc(OCc4ccccc4)cc3)c2c1` as the molecule, how does the inhibition read?
**A.** -0.47%

**Q.** With `CCn1c(-c2nonc2N)nc2ccc(F)cc21` as the molecule, how does the inhibition read?
**A.** 6.14%

**Q.** With `N#Cc1c(NC(=O)c2ccccc2F)sc2c1CCCC2` as the molecule, how does the inhibition read?
**A.** -2.53%

**Q.** `COc1cccc(-n2nc(C)c3c(N/N=C(\C)c4ccncc4)ncnc32)c1` was tested. Which inhibition did it give?
**A.** 1.67%

**Q.** How did the inhibition turn out when `OCc1ccc(-c2nc(-c3ccccn3)c(-c3ccc4c(c3)OCO4)[nH]2)cc1` was run?
**A.** 1.47%

**Q.** How did the inhibition turn out when `CCOc1nccc2c1nc(-c1nonc1N)n2CC` was run?
**A.** 12.8%

**Q.** `NS(=O)(=O)c1ccc(N/N=C2\C(=O)Nc3ccc(Cl)cc32)cc1` was tested. Which inhibition did it give?
**A.** 4.36%

**Q.** How did the inhibition turn out when `Cc1ccc(O)cc1Nc1ccnc2ccc(S(C)(=O)=O)cc12` was run?
**A.** 21.3%

**Q.** Which inhibition does the source give for `COC(=O)c1ccc2c(c1)C(=Cc1cc(Br)c(O)c(Br)c1)C(=O)N2` here?
**A.** 1.46%

**Q.** `[O-][S+]1CCN(Cc2ccc(-c3ccc4ncnc(Nc5ccc(OCc6ccccc6)c(Cl)c5)c4c3)o2)CC1` was tested. Which inhibition did it give?
**A.** 7.2%

**Q.** `COc1cccc(-n2ncc3c(N/N=C/c4ccc(C)cc4)ncnc32)c1` was tested. Which inhibition did it give?
**A.** 3.28%

**Q.** With `O=S(=O)(CCOCc1ccc(-c2ccc3ncnc(Nc4ccc(OCc5cccc(F)c5)c(Cl)c4)c3c2)o1)c1ccccc1` as the molecule, how does the inhibition read?
**A.** 5.04%

**Q.** With `COc1cc(/C=N/Nc2ncnc3c2cnn3C(C)C)ccc1O` as the molecule, how does the inhibition read?
**A.** 13.8%

molecular target: Vascular endothelial growth factor receptor 3 (Homo sapiens) (UniProt P35916); details: at 1 µM

**Q.** With `CCS(=O)(=O)c1ccc(OC)c(Nc2ncc(-c3cccc(OC)c3)o2)c1` as the molecule, how does the inhibition read?
**A.** 77.8%

**Q.** How did the inhibition turn out when `CCn1c(-c2nonc2N)nc2c(C#CC(C)(C)O)nc(OCCNC)cc21` was run?
**A.** 11.6%

**Q.** With `CN1CCN(C(=O)c2ccc(NC(=O)Nc3ccc(N(C)c4ccnc(Nc5ccc(CS(C)(=O)=O)cc5)n4)cc3)cc2)CC1` as the molecule, how does the inhibition read?
**A.** 37.5%

**Q.** With `CC(C)c1ccc(Nc2nccc(-c3cnn4ncccc34)n2)cc1` as the molecule, how does the inhibition read?
**A.** 9.77%

**Q.** With `N#Cc1cccc(Nc2nccc(-c3cnn4ncccc34)n2)c1` as the molecule, how does the inhibition read?
**A.** 22.3%

**Q.** How did the inhibition turn out when `c1ccc(Cc2nc3ccc(Nc4ncnc5ccccc45)cc3[nH]2)cc1` was run?
**A.** 2.3%

**Q.** For `Cc1ccc(C(=O)NC2CC2)cc1-c1ccc2[nH]ncc2c1`, which inhibition is on record?
**A.** 1.13%

**Q.** `COC(=O)Nc1nc2cc(Oc3ccc(NC(=O)Nc4cccc(Br)c4)cc3)ccc2[nH]1` was tested. Which inhibition did it give?
**A.** 11.9%

**Q.** How did the inhibition turn out when `NC(=O)c1sc(-n2cnc3ccccc32)cc1OCc1ccccc1Br` was run?
**A.** 4.24%

**Q.** Which inhibition does the source give for `c1ccc(Nc2ncc(-c3ccccc3)o2)cc1` here?
**A.** 11.7%

**Q.** `CCCN1CCCC(c2ccc(Nc3nc(Nc4cc(F)ccc4C(N)=O)c4cc[nH]c4n3)c(OC)c2)C1` (stereo unspecified) was tested. Which inhibition did it give?
**A.** 4.1%

**Q.** With `Nc1ccc(C#Cc2cncnc2Nc2ccc(OCc3cccc(F)c3)c(Cl)c2)cc1` as the molecule, how does the inhibition read?
**A.** 1.86%

**Q.** `CN(C)C(=O)O[C@H]1CN[C@H](C#Cc2cc3ncnc(Nc4ccc(OCc5cccc(F)c5)c(Cl)c4)c3s2)C1` was tested. Which inhibition did it give?
**A.** 1.19%

**Q.** `O=C1Nc2ccc(-c3cccnc3)cc2C1=Cc1cc(Br)c(O)c(Br)c1` was tested. Which inhibition did it give?
**A.** 4.42%

**Q.** With `CS(=O)(=O)Nc1cccc(-c2ccc3c(NC(=O)C4CC4)n[nH]c3c2)c1` as the molecule, how does the inhibition read?
**A.** 1.96%

**Q.** `CCS(=O)(=O)c1ccc(OC)c(Nc2nccc(N(C)c3ccc4c(C)n[nH]c4c3)n2)c1` was tested. Which inhibition did it give?
**A.** 104%

**Q.** How did the inhibition turn out when `COc1cccc(-n2ncc3c(N/N=C/c4ccc(S(C)(=O)=O)cc4)ncnc32)c1` was run?
**A.** 31.4%

**Q.** How did the inhibition turn out when `Cc1ccc2c(-c3ccnc(Nc4cccc(C(F)(F)F)c4)n3)c(-c3ccccc3)nn2n1` was run?
**A.** 24.9%

**Q.** Which inhibition does the source give for `Cc1ccc2c(-c3ccnc(Nc4ccc5c(c4)OCCO5)n3)c(-c3ccc(C(F)(F)F)cc3)nn2n1` here?
**A.** 2.51%

**Q.** With `NS(=O)(=O)c1ccc(-c2cc3ccncc3cc2OCc2ccccc2)cc1` as the molecule, how does the inhibition read?
**A.** 1.58%

**Q.** For `COc1ccc2ncnc(Nc3ccc(OCc4ccccc4)cc3)c2c1`, which inhibition is on record?
**A.** 0.28%

**Q.** Which inhibition does the source give for `CCn1c(-c2nonc2N)nc2ccc(F)cc21` here?
**A.** 6.77%

**Q.** With `N#Cc1c(NC(=O)c2ccccc2F)sc2c1CCCC2` as the molecule, how does the inhibition read?
**A.** 0.3%

**Q.** With `COc1cccc(-n2nc(C)c3c(N/N=C(\C)c4ccncc4)ncnc32)c1` as the molecule, how does the inhibition read?
**A.** 1.25%

**Q.** How did the inhibition turn out when `OCc1ccc(-c2nc(-c3ccccn3)c(-c3ccc4c(c3)OCO4)[nH]2)cc1` was run?
**A.** -0.57%

**Q.** Which inhibition does the source give for `CCOc1nccc2c1nc(-c1nonc1N)n2CC` here?
**A.** 19.3%

**Q.** `NS(=O)(=O)c1ccc(N/N=C2\C(=O)Nc3ccc(Cl)cc32)cc1` was tested. Which inhibition did it give?
**A.** 9.79%

**Q.** Which inhibition does the source give for `Cc1ccc(O)cc1Nc1ccnc2ccc(S(C)(=O)=O)cc12` here?
**A.** 68.8%

**Q.** How did the inhibition turn out when `COC(=O)c1ccc2c(c1)C(=Cc1cc(Br)c(O)c(Br)c1)C(=O)N2` was run?
**A.** 9.65%

**Q.** `[O-][S+]1CCN(Cc2ccc(-c3ccc4ncnc(Nc5ccc(OCc6ccccc6)c(Cl)c5)c4c3)o2)CC1` was tested. Which inhibition did it give?
**A.** 11.7%

**Q.** `COc1cccc(-n2ncc3c(N/N=C/c4ccc(C)cc4)ncnc32)c1` was tested. Which inhibition did it give?
**A.** 4.5%

**Q.** With `O=S(=O)(CCOCc1ccc(-c2ccc3ncnc(Nc4ccc(OCc5cccc(F)c5)c(Cl)c4)c3c2)o1)c1ccccc1` as the molecule, how does the inhibition read?
**A.** 14%

**Q.** With `COc1cc(/C=N/Nc2ncnc3c2cnn3C(C)C)ccc1O` as the molecule, how does the inhibition read?
**A.** 22.1%
